In all, about 63,000 compounds went through this assay and about 1,100 (1.7%) were called active. What follows is part of a selection rich in actives, with near analogues and random picks from the rest. Entries with a potency or affinity are not part of this list. A number with no mark means an inactive call.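 How the source made its calls: active means compounds whose percent cytotoxicity in the single-dose primary screen, scaled between solvent and toxic-drug controls, exceeds 50; inactive means the rest.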

The nature of the assay: cytotoxicity in KRAS-transformed pancreatic duct cells, primary screen, cell-based, fluorescence, HTS (AID 431).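 Further: 0% = DMSO solvent wells and 100% = doxorubicin-treated wells.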 The note with it: HPDE-C7K KRASV12 cells, Alamar Blue viability, 48 h; at 10 µM; stronger effect = higher value.
Consider `Cc1cc(C)nc(/N=C2\NC(=O)CC(C(=O)O)N2c2ccc(Oc3ccccc3)cc2)n1` (configuration not stated), for which the cytotoxicity is 3.8%.
For `COc1ccc(C2CC(c3cc(Br)ccc3F)n3nnnc3N2)cc1` (configuration not stated), the cytotoxicity was 1.9%.
Turning to `CCOC(=O)N1CCN(c2c(N3CC=C(c4ccccc4)CC3)c(=O)c2=O)CC1`, the cytotoxicity is -2.9%.
In the case of `Cc1nc(NC(=O)c2ccco2)sc1C(=O)Nc1ccc(Br)cc1`, the cytotoxicity was 84% (active).
`O=C(NCC1CCCO1)c1cc2n(n1)C(C(F)(F)F)CC(c1ccc(Br)cc1)N2` (configuration not stated): the cytotoxicity was 6.4%.
In the case of `COc1ccc(CNC(=O)C(C#N)c2nc3ccccc3nc2N2CCN(C)CC2)cc1` (configuration not stated) it was 76.5% (active).
For the compound `Cc1nc2ccccn2c(=O)c1CCN1CCC(C(=O)c2ccc(F)cc2)CC1`, the cytotoxicity was 10.8%.
As for `Oc1cccc(-c2nc3ccccc3s2)c1`, the cytotoxicity was 0.9%.
Consider `CCOc1ccc(C)cc1S(=O)(=O)N1CCCCC1`, for which the cytotoxicity was 7.7%.
On to `Cc1ccccc1-c1nn2c(-c3ccccc3)nnc2s1`, for which the cytotoxicity was 11.2%.
`CCN(CC)CCCNC(=O)Cn1cc2c(n1)CCC(C)C2` (configuration not stated): the cytotoxicity was 3.7%.
`COc1ccc(NC(=O)c2cc(-c3cc(C)cc(C)c3O)n[nH]2)cc1Cl`: the cytotoxicity was 70.7% (active).
In the case of `COCCNC(=O)CSc1nc(-c2ccc(OC)c(OC)c2)cc(C(F)(F)F)n1` it was -8.7%; in that of `O=C(Nc1cccnc1N1CCOCC1)c1ccco1`, -0.2%.
In the case of `N#CC1=C(SCC(=O)NC2CC2)NC(=O)C(C#N)C12CCCCC2` (configuration not stated) it was -27.1%.
Consider `N#C/C(=C\c1ccc(O)c(O)c1)S(=O)(=O)c1ccccc1`, for which the cytotoxicity is 5.4%.
Turning to `CCOC(=O)C1CCN(c2nc3ccccc3nc2C(C#N)C(=O)OC(C)COC)CC1` (configuration not stated), the cytotoxicity was 6.6%.
The value for `Cn1nnnc1Sc1ncnc2scc(-c3ccccc3)c12` was 11.1%; that for `C=C(C)COc1ccc(-c2nc(N)ncc2-c2ccc(OC)cc2)c(O)c1` was 120% (active).
On to `CCOC(=O)C1CCCN(c2c(NCc3ccco3)c(=O)c2=O)C1` (configuration not stated), for which the cytotoxicity was 2.5%.
In the case of `CCOC(=O)N1CCN(C2=CC(=O)OC23CCCCC3)CC1` it was 3.3%; in that of `Cc1cccn2c(=O)c3cc(C(=O)N4CCN(C(=O)c5ccco5)CC4)n(C)c3nc12`, -8.8%; in that of `COC(=O)Nc1ccc(Oc2ccccc2)cc1`, -4.1%.
For `CCC1CCCCN1S(=O)(=O)c1ccc(C(=O)Nc2nnc(-c3ccccc3Cl)o2)cc1` (configuration not stated), the cytotoxicity was 76.1% (active).
In the case of `CC(C)Cc1nc(N2CCCCC2)c(C#N)c2c1CCC2` it was 16.1%; in that of `COc1ccc(C(=O)CSc2nnc(-c3ccoc3C)n2CC2CCCO2)cc1` (configuration not stated), -33%; in that of `COC(=O)C(NC(C)=O)(Nc1ccc(Br)cn1)C(F)(F)F` (configuration not stated), 2.3%.
In the case of `CS(=O)(=O)N1CCC(c2noc(-c3ccc(C(F)(F)F)cc3)n2)CC1` it was 0.2%.
For `O=C(Nc1cnn(Cc2ccc(Cl)cc2)c1)c1cnccn1`, the cytotoxicity is -2.7%.
Take `CS(=O)(=O)N1CCc2cc(S(=O)(=O)Nc3ccc4oc5c(c4c3)CCCC5)ccc21`: the cytotoxicity is 84.6% (active).
In the case of `CC(=O)c1c(C)[nH]c(C(=O)N2CCc3ccccc32)c1C`, the cytotoxicity is 10.3%.
On to `c1cn2c(NC3CCCC3)c(-c3ccc(N4CCOCC4)cc3)nc2cn1`, for which the cytotoxicity is 7.8%.
Take `CCc1[nH]nc2c1C(C(C)C)C(C#N)=C(N)O2` (configuration not stated): the cytotoxicity was -20.8%.
As for `Cc1noc(C)c1CSc1nc2ccccc2nc1NS(=O)(=O)c1ccc(Cl)cc1`, the cytotoxicity is 64.6% (active).
In the case of `Cn1c(C(=O)NCCc2c[nH]c3ccccc23)cc2sccc21`, the cytotoxicity is 6.9%.
On to `Cc1nnc2sc(-c3cccc(NC(=O)c4ccc(-c5cccc(Cl)c5)o4)c3)nn12`, for which the cytotoxicity is -2.2%.
Regarding `COC(=O)c1sc(NC(=O)COc2ccccc2OC)nc1C`, the cytotoxicity was -10.6%.
The value for `c1ccc2c3c([nH]c2c1)-c1[nH]ncc1CC3` was 50.2% (active); that for `Fc1ccc2[nH]c3c(N4CCN(C5CCCCC5)CC4)ncnc3c2c1` was 23.3%.
In the case of `CCOC(=O)COC(=O)c1ccc(O)cc1`, the cytotoxicity was 1.8%.
The value for `CCOc1ccc(-c2nn3c(-c4ccc(F)cc4)nnc3s2)cc1` was 9.9%.
Take `c1ccc2c(c1)oc1c(Nc3ccc4c(c3)OCO4)ncnc12`: the cytotoxicity was -23.6%.
In the case of `Cc1cc(C)n(S(=O)(=O)Cc2ccccc2)n1`, the cytotoxicity was -3.7%.
In the case of `CCC(C)OC(=O)c1[nH]c2c(c1C)C(=O)CC(c1ccc(N(C)C)cc1)C2` (configuration not stated) it was 4.6%.
As to `CN1CCN(c2nc(-c3ccccc3)nc3c2oc2ccccc23)CC1`, the cytotoxicity was 24.2%.
In the case of `COc1cc(C(=O)Nc2cccc(-c3nc4cc(C)ccc4o3)c2C)cc(OC)c1OC`, the cytotoxicity is 14.3%.
In the case of `O=C(NCc1ccccc1)N1CCC(c2nc3ccccc3[nH]2)CC1`, the cytotoxicity was -0.6%.
On to `Cc1nc(SCC(=O)NCc2ccco2)c2c3c(sc2n1)CCCC3`, for which the cytotoxicity is 2.5%.
`Cn1cc(C(=O)NC2CCCCCCC2)c(=O)c2cc(S(=O)(=O)N3CCCC3)ccc21`: the cytotoxicity is -3.8%.
Regarding `COC(=O)c1[nH]c2c(c1C)C(=O)CC(c1ccc(C)cc1)C2` (configuration not stated), the cytotoxicity is -3.1%.
The value for `COc1ccc(OC)c(S(=O)(=O)NCc2cccnc2)c1` was -4.2%; that for `CS(=O)(=O)N(CC(=O)NCc1ccc2c(c1)OCO2)Cc1ccc(Cl)cc1` was -14.6%.
In the case of `COC(=O)c1coc(-c2ccc(C)cc2)c1C(=O)OC`, the cytotoxicity was -19.4%.
Take `Cc1cc(N2C(=O)C(=O)/C(=C(/O)c3ccc(Cl)cc3)C2c2cccc(Br)c2)no1` (configuration not stated): the cytotoxicity is 60.6% (active).
Take `Nc1nnc(N2CCCCC2)s1`: the cytotoxicity is -11.2%.
Regarding `O=C1c2ccccc2C(=O)N1CCc1nc(-c2cccnc2)no1`, the cytotoxicity was -7.3%.
In the case of `CC1=C(C#N)C(C)C2=C(CC(C)(C)CC2=O)N1` (configuration not stated), the cytotoxicity was -3.6%.
The value for `CCOC(=O)c1ccc(-n2c(=O)[nH]c3ccccc3c2=O)cc1` was 3%; that for `Cc1cc2nc(NC3=NCN(Cc4ccc5c(c4)OCO5)CN3)nc(C)c2cc1C` was 90% (active); that for `O=C(c1cccc(Cl)c1)N1CCN(c2ccccn2)CC1` was -21.5%.
Turning to `COCc1cc(=O)[nH]c(Nc2nc(C)c3ccc(C)cc3n2)n1`, the cytotoxicity is 2.4%.
In the case of `CC1Cc2ccccc2N1C(=O)CN1C(=O)NC(C)(c2ccc3c(c2)OCCO3)C1=O` (configuration not stated), the cytotoxicity was 1.8%.
As for `O=C(OC1CCCCC1)c1ccc(NC(=O)c2ccco2)cc1`, the cytotoxicity was 74.9% (active).
The value for `Cc1ccc(Cl)cc1NC(=O)c1ocnc1C` was 0.3%; that for `Cc1ccc(C2c3c(oc4cc(C)c(C)cc4c3=O)C(=O)N2CCCN2CCOCC2)cc1` (configuration not stated) was -5.4%; that for `O=C(CSc1nc2cc(Cl)ccc2s1)N1CCN(C(=O)c2ccco2)CC1` was 5.8%.
The value for `COc1cccc(C(=O)/C=C/Nc2cc(C)ccc2O)c1` was 69.1% (active).

These data come from PubChem BioAssay AID431 (Sanford-Burnham Center for Chemical Genomics, 2006).
